Reference: PubChem BioAssay
Activity calls are given as the source filed them.

Columns and labels:
[1] = tested on: PRMT1 (protein arginine N-methyltransferase 1); experiment: small molecules binding arginine methyltransferase PRMT1 – biochemical, small-molecule microarray, 635 nm fluorescence, primary screen (AID 1088); conditions: higher = more signal;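 note: binding of Prmt1 protein to compounds spotted on small-molecule microarray slides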
[2] = growth effects on S. cerevisiae YJM789 – YJM789 clinical isolate, OD600, 24 h, basal, primary screen (AID 1089); conditions: higher = more signal, called active from +8 up or from −8 down;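 note: growth of clinical yeast isolate S. cerevisiae YJM 789 seeded 1000 cells per well; test concentration not given here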
[3] = S. pombe growth modifiers, basal conditions – strain 972, OD600, 24 h, no modulator, primary screen (AID 1090);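 note: basal condition with compound alone and no growth modifier present; test concentration not given here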; conditions: S. pombe 972 growth, higher = more signal, called active from +8 up or from −8 down
[4] = budding yeast growth modifiers under rapamycin – strain BY4716, OD600, 96 h, primary screen (AID 1091); note: test concentration not given here; conditions: S. cerevisiae BY4716 + rapamycin, higher = more signal, called active from +8 up or from −8 down
[5] = biological target: Torsin-1A-interacting protein 2 (Homo sapiens) (UniProt Q8NFQ8); experiment: small molecules binding lysate-expressed LULL1 – cell lysate, human LULL1 lysate, 635/667 nm fluorescence, primary screen (AID 1092); conditions: small-molecule microarray, hLULL1 lysate binding, 635 nm fluorescence; higher = more signal;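 note: probe is lysate of COS7 cells overexpressing human LULL1; score merges per-feature 667 nm fluorescence with signal-to-noise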
[6] = optical density change of DRC41 E. coli – strain DRC41, OD650, 24 h, E. coli filamentation project, primary screen (AID 1093);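 note: MC1000 strain lacking acrAB efflux and sulA so SOS filamentation is blocked; test concentration not given here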; conditions: E. coli DRC41 growth, higher = more signal, called active from +8 up or from −8 down
[7] = probe aLefty2 binding to arrayed compounds – biochemical, biotinylated probe, 635/667 nm fluorescence, primary screen (AID 1094); conditions: small-molecule microarray, higher = more signal;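 note: score merges spot fluorescence near 667 nm with spot signal-to-noise ratio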
[8] = tested on: Noggin (protein binding on small-molecule microarray); experiment: small molecules binding Noggin protein – biochemical, 635/667 nm fluorescence, primary screen (AID 1095); conditions: 635 nm fluorescence, higher = more signal;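 note: score merges 667 nm feature fluorescence with signal to noise over triplicate slides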
[9] = biological target: Neurogenic locus notch homolog protein 3 (Homo sapiens) (UniProt Q9UM47); experiment: small molecules binding NOTCH3 protein – biochemical, 635/667 nm fluorescence, primary screen (AID 1096); conditions: small-molecule microarray, 635 nm fluorescence, higher = more signal
[10] = probe aEGFR binding to arrayed compounds – biochemical, biotinylated probe, 635/667 nm fluorescence, primary screen (AID 1097); conditions: small-molecule microarray, higher = more signal;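 note: probe is a biotinylated anti-EGFR antibody binding compounds printed on slides; score combines fluorescence near 667 nm and signal to noise of each spot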
[11] = tested on: Plasmodium falciparum Sir2 (PF13_0152, Sir2A); experiment: Plasmodium falciparum Sir2A binding compounds – biochemical, small-molecule microarray, 635 nm fluorescence, primary screen (AID 1098); conditions: fluorescence 635 nm, higher = more signal;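 note: score merges spot fluorescence intensity with its signal-to-noise ratio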
[12] = probe aDKK1 binding to arrayed compounds – biochemical, biotinylated probe, 635/667 nm fluorescence, primary screen (AID 1099); conditions: small-molecule microarray, higher = more signal;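 note: score merges 667nm spot fluorescence with signal to noise across triplicate slides; reference of the scale not given here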
[13] = probe aCHRDL2 binding to arrayed compounds – biochemical, biotinylated probe, 635/667 nm fluorescence, primary screen (AID 1100); conditions: small-molecule microarray, higher = more signal
[14] = change in splice reporter luminescence, either direction, cell-based, HEK293, spliceosome inhibition project, primary screen (AID 1101); conditions: HEK293 splicing luciferase reporter, 24 h, higher = more signal, called active from +8 up or from −8 down;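 note: HEK293 cells carrying a splicing-competent luciferase reporter gene; test concentration not given here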
[15] = biological target: Fibroblast growth factor 10 (Homo sapiens) (UniProt O15520); experiment: compounds binding fibroblast growth factor 10 – biochemical, small-molecule microarray, 635 nm fluorescence, primary screen (AID 1102); conditions: FGF10 binding, fluorescence 635 nm, higher = more signal
[16] = tested on: glycogen synthase kinase-3 (GSK3A per assay name; protocol says GSK3B); experiment: compounds binding glycogen synthase kinase-3 – biochemical, small-molecule microarray, 635 nm fluorescence, GSK3A, primary screen (AID 1103); conditions: fluorescence 635 nm, higher = more signal; note: the record names both GSK3A and GSK3B
[17] = biological target: Epidermal growth factor receptor (Homo sapiens) (UniProt P00533); experiment: compounds binding epidermal growth factor receptor – biochemical, small-molecule microarray, 635 nm fluorescence, primary screen (AID 1104); conditions: EGFR binding, higher = more signal;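 note: score merges 667 nm emission intensity with spot signal to noise over triplicate slides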
[18] = biological target: Follistatin-related protein 3 (Homo sapiens) (UniProt O95633); experiment: compounds binding follistatin-related protein 3 – biochemical, small-molecule microarray, 635 nm fluorescence, primary screen (AID 1105); conditions: FSTL3 binding, higher = more signal;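 note: score merges emission near 667 nm and signal to noise per printed spot across three slides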
[19] = biological target: Dickkopf-related protein 1 (Homo sapiens) (UniProt O94907); experiment: small molecules binding DKK1 protein – biochemical, small-molecule microarray, 635 nm fluorescence scan, primary screen (AID 1106); conditions: higher = more signal;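 note: score merges emission near 667 nm with signal to noise over three replicate slides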
[20] = tested on: Inhibin beta A chain (activin A); experiment: small molecules binding activin A – biochemical, small-molecule microarray, 635 nm fluorescence scan, primary screen (AID 1107); conditions: INHBA, higher = more signal;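 note: mouse activin A protein probed at 4.33 µg/mL on printed slides; score merges bound-protein fluorescence near 667 nm with spot signal-to-noise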

Sequence of Neurogenic locus notch homolog protein 3 (Homo sapiens) (Q9UM47 whole entry, looked up): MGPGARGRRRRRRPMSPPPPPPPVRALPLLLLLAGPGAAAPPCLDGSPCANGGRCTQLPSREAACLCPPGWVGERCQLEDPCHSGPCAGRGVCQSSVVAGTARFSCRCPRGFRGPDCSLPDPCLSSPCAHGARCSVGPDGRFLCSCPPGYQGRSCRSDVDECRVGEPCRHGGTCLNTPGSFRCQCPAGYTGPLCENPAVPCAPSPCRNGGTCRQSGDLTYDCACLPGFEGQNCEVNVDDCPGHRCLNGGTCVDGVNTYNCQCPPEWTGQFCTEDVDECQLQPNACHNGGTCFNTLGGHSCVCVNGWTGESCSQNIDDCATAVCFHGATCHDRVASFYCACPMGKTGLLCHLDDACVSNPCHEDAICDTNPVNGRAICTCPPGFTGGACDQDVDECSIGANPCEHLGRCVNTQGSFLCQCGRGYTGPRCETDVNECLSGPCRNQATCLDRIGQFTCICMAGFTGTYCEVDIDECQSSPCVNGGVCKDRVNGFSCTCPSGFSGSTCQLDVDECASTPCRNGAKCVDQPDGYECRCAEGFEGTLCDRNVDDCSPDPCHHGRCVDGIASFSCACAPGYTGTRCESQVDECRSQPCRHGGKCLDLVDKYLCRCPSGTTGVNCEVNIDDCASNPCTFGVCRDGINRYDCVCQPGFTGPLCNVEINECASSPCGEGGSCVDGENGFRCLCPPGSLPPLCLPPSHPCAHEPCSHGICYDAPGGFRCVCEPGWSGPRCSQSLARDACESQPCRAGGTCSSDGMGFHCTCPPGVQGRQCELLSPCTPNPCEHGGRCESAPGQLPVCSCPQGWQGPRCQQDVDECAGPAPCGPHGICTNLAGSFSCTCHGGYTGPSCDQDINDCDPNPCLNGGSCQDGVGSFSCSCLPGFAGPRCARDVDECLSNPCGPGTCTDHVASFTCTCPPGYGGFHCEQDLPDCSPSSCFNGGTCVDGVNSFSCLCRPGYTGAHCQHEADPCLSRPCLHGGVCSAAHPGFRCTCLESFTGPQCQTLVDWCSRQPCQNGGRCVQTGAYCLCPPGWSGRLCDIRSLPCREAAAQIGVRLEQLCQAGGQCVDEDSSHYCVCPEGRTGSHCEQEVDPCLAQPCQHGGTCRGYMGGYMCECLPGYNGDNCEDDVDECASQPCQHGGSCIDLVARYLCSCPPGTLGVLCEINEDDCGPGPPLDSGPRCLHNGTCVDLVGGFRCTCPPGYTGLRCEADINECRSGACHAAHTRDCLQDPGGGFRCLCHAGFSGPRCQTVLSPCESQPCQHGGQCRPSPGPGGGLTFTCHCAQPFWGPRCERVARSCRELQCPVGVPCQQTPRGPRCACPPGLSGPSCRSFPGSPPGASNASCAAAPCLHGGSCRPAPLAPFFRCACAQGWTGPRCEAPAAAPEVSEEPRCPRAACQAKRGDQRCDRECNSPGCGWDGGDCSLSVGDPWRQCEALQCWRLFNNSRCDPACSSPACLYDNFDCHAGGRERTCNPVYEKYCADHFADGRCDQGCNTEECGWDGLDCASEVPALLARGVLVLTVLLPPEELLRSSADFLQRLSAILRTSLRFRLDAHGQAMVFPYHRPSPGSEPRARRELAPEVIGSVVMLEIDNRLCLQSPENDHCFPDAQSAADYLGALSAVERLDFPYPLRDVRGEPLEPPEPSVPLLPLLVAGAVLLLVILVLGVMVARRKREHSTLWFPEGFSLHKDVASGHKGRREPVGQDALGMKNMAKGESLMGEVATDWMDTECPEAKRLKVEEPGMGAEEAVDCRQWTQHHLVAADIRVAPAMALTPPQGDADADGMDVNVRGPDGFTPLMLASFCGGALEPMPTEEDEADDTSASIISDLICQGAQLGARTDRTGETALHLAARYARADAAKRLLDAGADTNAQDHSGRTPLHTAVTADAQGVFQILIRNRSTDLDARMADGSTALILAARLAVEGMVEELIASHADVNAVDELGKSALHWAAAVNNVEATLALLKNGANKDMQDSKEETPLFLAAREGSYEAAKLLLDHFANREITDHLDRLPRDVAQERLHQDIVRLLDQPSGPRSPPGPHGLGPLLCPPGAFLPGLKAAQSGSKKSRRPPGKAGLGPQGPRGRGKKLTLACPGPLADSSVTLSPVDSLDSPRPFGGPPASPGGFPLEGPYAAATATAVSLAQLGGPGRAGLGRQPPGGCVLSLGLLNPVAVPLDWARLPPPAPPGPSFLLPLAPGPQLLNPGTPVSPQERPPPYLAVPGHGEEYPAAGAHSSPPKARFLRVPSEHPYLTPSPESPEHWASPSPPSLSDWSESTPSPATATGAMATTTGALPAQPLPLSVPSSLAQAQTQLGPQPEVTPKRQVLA
Sequence of Torsin-1A-interacting protein 2 (Homo sapiens) (Q8NFQ8 whole entry, looked up): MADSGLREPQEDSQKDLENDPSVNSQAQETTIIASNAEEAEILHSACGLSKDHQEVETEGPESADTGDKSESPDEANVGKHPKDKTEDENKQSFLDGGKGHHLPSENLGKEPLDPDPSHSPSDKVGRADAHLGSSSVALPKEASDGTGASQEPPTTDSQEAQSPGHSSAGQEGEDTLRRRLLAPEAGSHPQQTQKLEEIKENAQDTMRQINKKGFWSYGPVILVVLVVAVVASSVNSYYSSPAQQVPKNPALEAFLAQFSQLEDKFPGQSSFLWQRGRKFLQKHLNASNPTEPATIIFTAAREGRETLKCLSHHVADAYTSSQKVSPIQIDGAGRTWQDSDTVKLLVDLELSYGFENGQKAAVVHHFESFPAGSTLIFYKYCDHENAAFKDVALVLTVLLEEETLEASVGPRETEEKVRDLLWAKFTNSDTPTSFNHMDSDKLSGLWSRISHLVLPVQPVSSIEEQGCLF
Sequence of Fibroblast growth factor 10 (Homo sapiens) (O15520 whole entry, looked up): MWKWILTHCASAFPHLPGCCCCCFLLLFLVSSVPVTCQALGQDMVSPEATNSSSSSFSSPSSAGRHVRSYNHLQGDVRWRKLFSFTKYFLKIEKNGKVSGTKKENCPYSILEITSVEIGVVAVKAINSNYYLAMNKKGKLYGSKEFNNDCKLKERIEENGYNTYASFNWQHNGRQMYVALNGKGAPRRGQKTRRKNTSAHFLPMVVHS
Sequence of Follistatin-related protein 3 (Homo sapiens) (O95633 whole entry, looked up): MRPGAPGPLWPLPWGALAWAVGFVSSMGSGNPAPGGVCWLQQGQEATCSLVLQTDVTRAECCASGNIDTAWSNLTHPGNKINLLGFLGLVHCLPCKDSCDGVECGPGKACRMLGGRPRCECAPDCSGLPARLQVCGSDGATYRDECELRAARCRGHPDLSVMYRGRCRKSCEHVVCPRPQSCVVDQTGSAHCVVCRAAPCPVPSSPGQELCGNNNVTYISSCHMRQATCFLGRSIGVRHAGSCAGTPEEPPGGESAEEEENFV
Sequence of Epidermal growth factor receptor (Homo sapiens) (P00533 whole entry, looked up): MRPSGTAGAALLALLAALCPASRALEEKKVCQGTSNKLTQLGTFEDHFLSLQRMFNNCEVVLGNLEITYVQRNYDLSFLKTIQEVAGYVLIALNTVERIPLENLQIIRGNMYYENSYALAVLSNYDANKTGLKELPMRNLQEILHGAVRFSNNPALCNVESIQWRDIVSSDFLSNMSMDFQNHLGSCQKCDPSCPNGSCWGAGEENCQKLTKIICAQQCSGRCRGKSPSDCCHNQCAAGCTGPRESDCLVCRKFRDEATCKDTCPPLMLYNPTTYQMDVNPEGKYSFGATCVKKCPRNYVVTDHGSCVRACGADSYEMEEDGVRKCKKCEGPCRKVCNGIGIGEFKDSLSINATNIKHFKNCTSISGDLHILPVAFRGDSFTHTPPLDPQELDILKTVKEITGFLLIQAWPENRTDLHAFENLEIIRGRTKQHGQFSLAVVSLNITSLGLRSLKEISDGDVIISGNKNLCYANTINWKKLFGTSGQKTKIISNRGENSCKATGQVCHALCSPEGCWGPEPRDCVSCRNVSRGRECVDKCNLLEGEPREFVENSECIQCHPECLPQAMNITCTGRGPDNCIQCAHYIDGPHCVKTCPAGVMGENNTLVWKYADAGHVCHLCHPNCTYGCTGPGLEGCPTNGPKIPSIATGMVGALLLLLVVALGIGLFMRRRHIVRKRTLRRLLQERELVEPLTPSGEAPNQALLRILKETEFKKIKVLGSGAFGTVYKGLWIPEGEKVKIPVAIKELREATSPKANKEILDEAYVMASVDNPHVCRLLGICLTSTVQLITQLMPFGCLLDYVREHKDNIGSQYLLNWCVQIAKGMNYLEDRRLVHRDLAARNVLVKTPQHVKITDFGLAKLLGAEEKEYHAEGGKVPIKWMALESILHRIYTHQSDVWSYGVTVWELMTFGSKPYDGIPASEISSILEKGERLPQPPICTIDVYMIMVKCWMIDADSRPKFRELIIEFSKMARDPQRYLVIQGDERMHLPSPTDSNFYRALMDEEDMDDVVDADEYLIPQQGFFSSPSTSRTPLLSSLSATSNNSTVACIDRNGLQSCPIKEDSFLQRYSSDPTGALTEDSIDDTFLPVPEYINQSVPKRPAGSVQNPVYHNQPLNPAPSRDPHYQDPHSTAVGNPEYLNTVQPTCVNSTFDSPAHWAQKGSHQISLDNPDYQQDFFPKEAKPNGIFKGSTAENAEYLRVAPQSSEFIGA
Sequence of Dickkopf-related protein 1 (Homo sapiens) (O94907 whole entry, looked up): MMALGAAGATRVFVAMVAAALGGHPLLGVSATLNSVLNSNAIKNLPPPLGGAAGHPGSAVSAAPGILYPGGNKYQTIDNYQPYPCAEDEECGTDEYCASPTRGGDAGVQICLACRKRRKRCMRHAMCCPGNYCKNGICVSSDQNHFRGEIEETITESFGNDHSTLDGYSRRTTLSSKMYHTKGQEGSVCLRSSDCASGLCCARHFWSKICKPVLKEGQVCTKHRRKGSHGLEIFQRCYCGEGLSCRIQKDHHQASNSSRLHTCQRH

Compound	composite z-score [1]	z-score [2]	z-score [3]	z-score [4]	composite z-score [5]	z-score [6]	composite z-score [7]	composite z-score [8]	composite z-score [9]	composite z-score [10]	composite z-score [11]	composite z-score [12]	composite z-score [13]	z-score [14]	composite z-score [15]	composite z-score [16]	composite z-score [17]	composite z-score [18]	composite z-score [19]	composite z-score [20]
C=C(COC)/C(=C/C[C@@H](OC(C)=O)c1ccccc1OCCO)c1cc(C(=O)OC)ccc1OC	1.37	1.16 (inactive)	-0.145 (inactive)	-0.167 (inactive)	1.67	0.174 (inactive)	-0.0873	0.0363	0.455	-0.0141	1.01	-0.0445	0.012	0.846 (inactive)	1.23	-0.208	-0.676	-0.0333	-0.343	0.416
COc1cc2c(cc1O)C(c1ccc(CN3CCCC3)cc1)N(Cc1cccc(OC(F)(F)F)c1)CC2 (stereo not given)	0.996	-26.1 (active)	-20.2 (active)	-3.95 (inactive)	3.04	-6.17 (inactive)	0.045	0.0433	0.499	0.213	1.02	0.422	0.414	-2.59 (inactive)	0.15	0.213	0.576	0.81	0.36	1.44
COC(=O)[C@H](Cc1ccc(O)cc1)N1CC2=CCCC=C[C@@H]2[C@H]1[C@H](O)Cc1ccccc1	1.13	-0.662 (inactive)	-2.3 (inactive)	-1.03 (inactive)	0.616	0.65 (inactive)	-0.29	0.191	-0.0213	-0.112	0.751	-0.301	-0.538	-1.07 (inactive)	0.477	-0.159	0.72	0.255	0.0139	0.493
O=C1C2C=CC(C(O)C(c3ccccc3)c3ccccc3)N(Nc3ccccc3)C2C(=O)N1c1ccccc1 (stereo not given)	1.55	0.838 (inactive)	0.0855 (inactive)	0.281 (inactive)	3.23	-1.15 (inactive)	0.0731	0.351	1.03	0.056	1.46	0.467	0.741	-0.384 (inactive)	0.68	1.32	0.385	1.44	-0.42	0.221
COC(=O)[C@@]1(CCC(=O)OC(C)(C)C)N=C(c2ccc(OCCCO)cc2)O[C@H]1c1ccccc1CN=[N+]=[N-]	0.373	0.0206 (inactive)	0.646 (inactive)	9.66 (active)	1.85	1.08 (inactive)	-0.0963	0.201	0.235	-0.0418	1.3	0.425	0.87	1.29 (inactive)	-0.035	-0.546	-0.827	0.157	-0.346	0.282
CCCCC(O)C1C=CC2C(=O)NC(=O)C2N1Nc1ccc(Cl)cc1Cl (stereo not given)	-0.338	-25.2 (active)	-8.47 (active)	-1.58 (inactive)	2.28	-1.55 (inactive)	0.259	-0.314	0.303	-0.0232	0.976	0.635	1.03	-0.167 (inactive)	0.228	-0.104	-0.429	-0.125	-0.8	0.979
C[C@]1(C(=O)NCC(F)(F)F)c2ccccc2C(=O)N(Cc2ccc(OC(F)(F)F)cc2)[C@H]1c1ccc(CO)cc1	0.64	0.0118 (inactive)	-0.47 (inactive)	-0.568 (inactive)	1.03	-0.975 (inactive)	-0.133	0.344	-0.464	-0.0987	1.34	-0.0378	0.0314	-0.24 (inactive)	0.155	-0.507	0.179	-0.345	0.0106	0.19
NCCCC[C@@H]1NC(=O)[C@H]2C[C@@H](C(=O)O)[C@@H](c3cccc(OCCO)c3)N2C1=O	1.53	1.42 (inactive)	-1.66 (inactive)	-0.503 (inactive)	3.33	-1.31 (inactive)	0.781	1.85	1.02	0.703	1.61	1.21	0.752	-0.615 (inactive)	1.51	1.35	1.53	1.53	1.62	1.03
COCCCN1C(=O)[C@@]2(Cc3ccccc31)c1ccccc1C(=O)N(Cc1ccccc1OC)[C@H]2c1ccc(CO)cc1	0.727	-1.14 (inactive)	-0.2 (inactive)	-1.33 (inactive)	1.04	0.258 (inactive)	0.0224	-0.913	-0.274	-0.108	-0.909	0.612	0.9	0.307 (inactive)	-0.426	-0.428	-0.352	0.154	0.514	0.157
COc1ccc([Si](C)(C)[C@H]2[C@H](CC(=O)N3Cc4ccccc4C[C@H]3CO)O[C@@]3(C(=O)N(Cc4cccc(N5C(=O)c6cccc7cccc5c67)c4)c4ccccc43)[C@@H]2C)cc1	1.56	-0.0979 (inactive)	0.39 (inactive)	1.77 (inactive)	2.14	-0.0872 (inactive)	-0.173	1.57	1.13	-0.122	1.63	-0.37	-0.151	-1.87 (inactive)	1.31	0.627	0.774	1.28	0.948	1.2
CC(C)C(=C=CC[C@@H](O)c1ccccc1OCCO)C[C@@H](O)c1cc(Cl)cc(Cl)c1O	1.54	-0.0964 (inactive)	-1.46 (inactive)	-0.443 (inactive)	2.7	-0.101 (inactive)	-0.108	1.67	1.09	0.0182	0.665	-0.102	-0.555	-1.59 (inactive)	1.46	1.13	0.472	1.16	0.741	0.169
CCOC(=O)C[C@H]1[C@H](OC(=O)c2ccc(C(=O)c3ccccc3)cc2)[C@@H](NC(=O)c2ccc3ccccc3c2)c2cc(OCCCO)ccc2N1C(=O)c1ccc2ccccc2n1	1.26	0.216 (inactive)	-0.629 (inactive)	0.256 (inactive)	0.962	1.79 (inactive)	0.0249	0.836	1.03	0.111	0.608	0.124	0.0404	-0.372 (inactive)	0.388	0.712	0.598	0.624	0.713	0.676
C=CC[C@@]1(C(=O)N(C)C)N=C(c2ccc(OCCCO)cc2)O[C@@H]1c1ccccc1	0.52	-0.69 (inactive)	-2.28 (inactive)	-2.31 (inactive)	3.5	-0.343 (inactive)	0.363	-0.474	-0.0401	0.464	1.72	0.595	0.959	-0.69 (inactive)	1.4	1.01	-0.644	-0.583	-0.217	1.17
CC(C)C[C@@H]1NC(=O)[C@@H]2C[C@H](C(=O)NCCCC[N+](C)(C)C)[C@H](c3ccc(O)cc3)N2C1=O	1.53	-0.246 (inactive)	0.491 (inactive)	-1.48 (inactive)	1.76	0.0731 (inactive)	-0.0295	1.91	1.02	0.0251	1.39	-0.0913	-0.587	0.438 (inactive)	1.3	0.896	0.81	1.56	1.79	-0.531
CC(C)C[C@H]1NC(=O)[C@H](Cc2ccccc2)NC(=O)[C@@]23C(=O)N[C@@H](Cc4ccccc4)C2[C@H](C)[C@@]2(C)O[C@H]2C3/C=C/C/C=C\CNC1=O (stereo not given in full)	1.21	-1.12 (inactive)	-0.667 (inactive)	-0.302 (inactive)	1.46	-1.03 (inactive)	-0.123	0.426	0.852	-0.0968	1.19	0.0099	-0.4	-0.514 (inactive)	0.916	0.979	0.121	0.676	0.726	1.12
CC(C)CNC(=O)[C@@H]1c2ccccc2C(=O)N(Cc2ccccc2Cl)[C@H]1c1ccc(CO)cc1	-0.469	-0.691 (inactive)	-0.354 (inactive)	-0.332 (inactive)	3.09	0.534 (inactive)	0.0529	-1.04	-1.08	-0.239	1.29	0.495	0.959	0.587 (inactive)	-0.765	0.729	-0.519	-0.644	-1.17	-0.114
CC(C)C[C@@H]1NC(=O)[C@@]23C(=O)N[C@@H](Cc4ccccc4)C2[C@H](C)[C@@]2(C)O[C@H]2C3/C=C/C/C=C\CNC(=O)[C@@H](CC(C)C)NC1=O (stereo not given in full)	1.55	-0.652 (inactive)	-17.9 (active)	0.241 (inactive)	2.16	-0.313 (inactive)	-0.184	0.914	0.895	-0.0814	0.331	-0.299	-0.496	-0.958 (inactive)	0.37	0.193	0.367	1.1	0.511	0.904
C[C@@H](OCc1ccccc1)C1NC(=O)[C@@]23C(=O)N[C@@H](Cc4ccccc4)C2[C@H](C)[C@@]2(C)O[C@H]2C3/C=C/C/C=C\CNC(=O)[C@H](Cc2ccccc2)NC1=O (stereo not given in full)	0.448	-0.712 (inactive)	-0.985 (inactive)	-0.0389 (inactive)	0.956	1.29 (inactive)	-0.23	0.762	0.655	-0.0257	0.21	-0.288	-0.743	-0.708 (inactive)	1.35	0.297	0.12	0.869	0.443	1.08
